In PubChem BioAssay AID492953 (The Scripps Research Institute Molecular Screening Center, 2010):
Among all 340,000 compounds or so, about 4,200 (1.2%) were called active.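 The calls were made as follows: active = inhibition above the mean of all tested compounds plus 3 SD (cut at about 24% in these data); inactive = the rest.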 The full list was thinned out, with actives kept by preference.

target: Platelet-activating factor acetylhydrolase IB subunit alpha2 (Homo sapiens) (UniProt P68402); test: PAFAH1B2 enzyme inhibitors, primary screen, biochemical, fluorescence polarization, human (AID 492953); settings: recombinant PAFAH1B2, FP-rhodamine activity probe, at 3.39 µM, active compounds read high;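 also: 0% = enzyme with DMSO and 100% = wells lacking PAFAH1B2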
Sequence (P68402 whole entry, looked up): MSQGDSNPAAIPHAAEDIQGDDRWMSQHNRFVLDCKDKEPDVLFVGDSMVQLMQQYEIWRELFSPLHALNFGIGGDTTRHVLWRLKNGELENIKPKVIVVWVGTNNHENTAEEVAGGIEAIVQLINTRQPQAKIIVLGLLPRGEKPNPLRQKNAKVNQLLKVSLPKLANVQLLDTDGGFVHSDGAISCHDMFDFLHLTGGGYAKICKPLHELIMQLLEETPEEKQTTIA

inhibition, active:
Cc1ccc(S(=O)(=O)n2nc(OC(=O)C(C)(C)C)cc2N)cc1 24.3%
C/C(Cn1nnc2ccccc21)=N\OC(=O)c1cc(F)c(F)cc1Cl 25.1%
Nc1scc(-c2ccncc2)c1Cl 89.9%
O=C(COc1ccc(Cl)cc1)NCCS(=O)(=O)N1CCN(c2ccc(F)cc2)CC1 28.6%
COCCNC(=O)NC(=O)COC(=O)C1(c2ccc(Cl)cc2)CC1 26.9%
CCN(C(=O)COC(=O)c1cc(NS(=O)(=O)c2ccc(Cl)c([N+](=O)[O-])c2)ccc1O)C1CCCCC1 45.9%
CC1=CC(=NNS(=O)(=O)c2ccc([N+](=O)[O-])cc2)CC(C)(C)C1 31.9%
COc1ccc(C(=O)NNc2cc(C)nc(NNC(=O)c3ccc(OC)cc3)n2)cc1 24.3%
O=S1(=O)CCO[C@H]2Cc3ccccc3[C@H]2N1Cc1ccccc1 27.8%
N#Cc1ccc(C(c2nnnn2CCc2ccccc2)N2CCCCCC2)cc1 (stereo not given) 25.7%
O=C1COc2ccc(S(=O)(=O)Nc3ccc(OC(F)(F)F)cc3)cc2N1 41.6%
O=C(CNCc1ccc(F)cc1)Nc1ccccc1-c1ccccc1 24.4%
CN(CC(=O)Nc1ccc(Cl)cc1)C(=O)CNC(=O)c1ccc2ccccc2c1 29%
O=C(O)c1cc(S(=O)(=O)N(Cc2ccccc2)c2cccc(C(F)(F)F)c2)ccc1Cl 28.5%
Cc1ccc(OCCNC(=O)CCNS(=O)(=O)c2ccc(Br)cc2)cc1 24.2%
Cc1ccsc1C(=O)NNC(=O)COc1ccc(Br)cc1 24.9%

inhibition, inactive:
COc1cccc(N2CCN(CC(=O)Nc3ccnn3C3CCCC3)CC2)c1 1.78%
CCC(C(=O)OCC(=O)Nc1ccccc1-c1ccccc1)c1ccccc1 (stereo not given) 7.25%
CCC1(CC)Cc2ccccc2-c2nc(CCl)[nH]c(=O)c21 4.98%
COc1ccccc1C(=O)Nc1ccnn1C1CCN(Cc2cnn(C)c2)CC1 4.33%
COc1ccc(C2c3c(C)nn(-c4ccccc4)c3NC(=O)N2c2ccccc2)cc1 (stereo not given) 0.39%
CCCc1cc(=O)n2[nH]c(SCc3ccccc3)nc2n1 13.6%
Cc1ccc(NS(=O)(=O)c2cc3c(cc2C)NC(=O)CO3)cc1 6.94%
Cc1cccc(NC(=S)NCCc2ccc(Cl)cc2)c1C 13.9%
O=C(C1CC1)N1CCN=C1SCc1ccc(Cl)cc1 10.5%
Cc1c(C(=O)OCC(=O)N(CCC#N)c2ccccc2)oc2c1ccc1ccccc12 -1.31%
CC1(C)Cc2ccccc2/C(=C/C(=O)c2ccccc2)N1 -0.07%
COC(=O)[C@@]1(C)[C@H]2C(=O)N(Cc3ccccc3)C(=O)[C@H]2[C@H]2CN=C(SCC3CC3)N21 2.74%
COc1ccc(S(=O)(=O)N2CCOCC2)cc1C(=O)NC1CCCCC1 2.51%
C=CCNC(=O)CCCOc1cccc(C)c1 -2.13%
COc1cc(Cl)c(C)cc1NC(=O)COC(=O)c1cc(SC)ccc1Cl -3.93%
Cc1ccc(C(=O)CN2C(=O)NC3(CCOc4ccccc43)C2=O)s1 (stereo not given) -1.4%
CCOc1ccccc1N(CC(=O)NC1CCCCC1)C(=O)CCCC(=O)Nc1ccccn1 2.23%
Cc1ccccc1NC(=O)N1CCCC1C(=O)NCc1ccccc1 (stereo not given) 3.76%
O=C(Cn1cnc2ccccc21)Nc1ccccc1-c1ccccc1 5.45%
COc1ccc(CCn2nnnc2C(c2ccccc2)N2CCN(C)CC2)cc1OC (stereo not given) 2.25%
O=S(=O)(Nc1ncnc2sccc12)c1cccc(F)c1 -0.25%
Cc1cc(C)c(NC(=O)CN2CCOCCOCCOCCOCC2)c(C)c1 0.53%
O=C(Cc1c(O)c2ccccc2[nH]c1=O)NCc1ccccc1 2.81%
Cc1ccc(S(=O)(=O)NC2CCCCCC2)cc1 11.5%
O=C(O)c1ccc(-n2cccc2)cc1O 4.37%
CC(=O)Nc1ccc(S(=O)(=O)NC2(C(F)(F)F)C(=O)NC(C)=C2C#N)cc1 (stereo not given) 0.09%
O=C(COC(=O)Cn1[nH]c(=O)c2ccccc2c1=O)Nc1ncc(Cl)cc1Cl 2.27%
CC(=O)Nc1ccc(S(=O)(=O)NCCc2ccccc2)cc1 3.04%
O=S1(=O)CCOC[C@H](Cc2ccccc2)N1Cc1ccccc1Br 4.8%
CC(=O)NCC(=O)N(Cc1ccco1)C1(C(=O)NC2CCCC2)CCCCC1 1.82%
CN(CC(=O)Nc1ccc(Cl)cc1)C(=O)c1ccc(COc2ccccc2)cc1 7.71%
COc1ccc(-c2cn(-c3ccc(C)cc3)c(=O)n2CC(=O)Nc2ccc(OC)c(OC)c2)cc1 2.69%
CCOC(=O)c1c(C)nc2c(c1C)c(=O)oc1ccccc12 4.46%
O=C(CC(=O)c1cccnc1)c1ccccc1 0.07%
CNC(=O)/C(=C\C=C\c1ccccc1)NC(=O)c1ccc([N+](=O)[O-])cc1 -3.09%
CCCCN(C(=O)/C=C/c1ccco1)c1c(N)n(CC(C)C)c(=O)[nH]c1=O -1.15%
CCNC(=S)NNC(=O)Cc1ccccc1 0.2%
COc1ccc(/C(N)=N/OC(=O)CCCc2ccccc2)cc1 6.71%
CCCCc1nc2cc(C(=O)NCCc3cnn(C)c3)ccc2o1 -4.49%
CCc1ccc(NC(=O)NC(C)c2ccc3c(c2)OCO3)cc1 (stereo not given) 4.07%
O=C(NNC(=O)c1ccc2ccccc2c1)c1ccc(Cl)cc1 3.28%
CCCc1[nH]nc2c1C(c1ccc(Br)s1)C(C#N)=C(N)O2 (stereo not given) 19.3%
Cc1ccccc1/C=C\c1nc(O)c([N+](=O)[O-])c(=O)[nH]1 9.97%
Cc1cc(NC(=O)CSc2nc3ccccc3n2CC(C)C)no1 4.62%
COc1ccc(CCNC(=O)c2ccc(NC(=O)CC3SC(N4CCCCC4)=NC3=O)cc2)cc1OC (stereo not given) 1.09%
COC(=O)C1=C(N)Oc2c(oc(CO)cc2=O)C1c1c(F)cccc1Cl (stereo not given) 0.05%
CN1CCN(C(=O)CCc2ncc(C(F)(F)F)cc2Cl)CC1 -0.83%
O=C(NCCc1c[nH]c2ccccc12)c1cc2ccccc2oc1=O 6.1%
O=C1CN(C(=O)COC(=O)C2CC(=O)N(Cc3ccco3)C2)c2ccccc2N1 (stereo not given) -0.96%
Cc1ccc(O)c(CNc2nc3ccccc3[nH]2)c1 0.09%
O=C(NC1=CC(=O)c2ccccc2C1=O)c1ccccc1 17%
CC1(C)Cc2ccccc2-c2nc(CN3CCOCC3)[nH]c(=O)c21 6.87%
Cc1c(NS(=O)(=O)c2cccc(C(=O)Nc3ccc(SC(F)F)cc3)c2)c(=O)n(-c2ccccc2)n1C 5.1%
CSc1ccc(S(=O)(=O)N2CCC(C(=O)NCCc3ccccc3)CC2)cc1 0.35%
O=C1Nc2cc(Cl)c(Cl)cc2N(O)N1c1cc(Cl)cc(Cl)c1 6.99%
CC1CN(C(=O)c2cc(COc3c(F)cccc3F)on2)CCN1C (stereo not given) 0.48%
CCOC(=O)c1ccccc1OC(=O)Oc1ccccc1C(=O)OCC 4.58%
O=C(CSc1ccc([N+](=O)[O-])cn1)Nc1ccc(N2CCOCC2)c(Cl)c1 -0.87%
COc1ccc(C(=O)CSc2nnc(NC(=O)C3CC(=O)N(c4cccc(OC)c4)C3)s2)cc1 (stereo not given) -6.09%
COc1ccc(N(Cc2ccccc2)S(=O)(=O)c2cccc(C(=O)O)c2)cc1 -0.1%
CC1(C(=O)OCC(=O)Nc2ncc(Cl)cc2Cl)CC1(Cl)Cl (stereo not given) 2.15%
CCCNC(=O)CN(Cc1ccccc1F)S(=O)(=O)c1ccc(C)cc1 4.33%
O=C(N/N=C\c1cccnc1)c1cc(-c2ccccc2)nc2c(Cl)cccc12 -6.71%
O=c1cc(-c2ccccc2)nc(N2CCCCC2)[nH]1 -3.66%
CCOC(=O)c1c(NC(=O)CSc2nnc(CN3CCOCC3)n2C)sc2c1CCCC2 -1.06%
Cc1ccc(NC(=O)N2CCSc3ccccc32)cc1 7.44%
CC(/C=C/c1ccccc1)=N\NC(=O)C1CC1(C)c1ccccc1 (stereo not given) 6%
C=CCn1c(SCC(=O)NC)nnc1C12CC3CC(CC(C3)C1)C2 4.85%
COC(=O)C1=C(N)Oc2cc(C)[nH]c(=O)c2C1c1ccc(Cl)cc1 (stereo not given) -2.03%
NS(=O)(=O)c1ccccc1NC(=O)c1c(O)c2ccccc2[nH]c1=O 2.89%
O=C1/C(=C\c2ccc(O)cc2)CCC1CNc1ccc(Cl)cc1 (stereo not given) -1.51%
O=C1N[C@@H](c2ccccc2)COC(=O)[C@H](Cc2ccc(F)cc2)C/C=C\C[C@@H]1CC(=O)N(CCO)Cc1ccccc1 4.49%
Cc1ccc(CNS(=O)(=O)CCNC(=O)c2ccccc2)cc1 0.61%
CCC(=O)Nc1nnc(S(=O)(=O)N(CC(C)C)c2ccccc2)s1 17.8%
